# From article PMC13083723 (Patterns, 2026)
# The whole screen tested about 5,400 compounds, of which about 190 (3.5%) showed an effect of 50% or more. This is one part of a sample in which strong results are shown more often than they occur.
# Test system: Vero-E6
# Assay: primary screen, phospholipidosis by LipidTOX staining; higher = more effect of the substance
# Details: 10 µM
# Method in brief: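 Drug-induced phospholipidosis detected with HCS LipidTOX Red reagent in Vero-E6 cells. Compounds tested at 10 μM, with amiodarone (10 μM) as positive control and DMSO (0.1 v/v %) as vehicle.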
row,SMILES,result_ITMP [%]
1,CN(C(=O)CN1C(=O)COc2cc(Cl)c(Cl)cc21)[C@@H](CN1CCCC1)c1ccc(-c2cccc(C(N)=O)c2)cc1,41.8
2,COc1cc(CN(CCN)C(=O)c2cccs2)ccc1OCc1ccccc1,85.4
3,Cc1cccc(C)c1-n1c(=O)c2cnc(Nc3ccc(N4CCN(C)CC4)cc3)nc2n2c3ccccc3nc12,81.7
4,c1cc2c(c(N3CCNCC3)c1)OCCO2,-1.86
5,CN(C)[C@@H](CCOc1cccc2ccccc12)c1ccccc1,43.4
6,O=C(O)c1ccc(/C=C2\SC(=S)N(c3cccc(C(F)(F)F)c3)C2=O)cc1,0.16
7,CN1[C@@H]2CC[C@H]1C[C@@H](OC(c1ccccc1)c1ccccc1)C2,35.6
8,Nc1c(S(=O)(=O)[O-])cc(Nc2cccc3ccccc23)c2c1C(=O)c1ccccc1C2=O,-11.1
9,CCCCCCCCCC(=O)OCCN1CCN(CCCN2c3ccccc3Sc3ccc(C(F)(F)F)cc32)CC1,5.56
10,OCCOCCN1CCN(C2=Nc3ccccc3Sc3ccccc32)CC1,22.1
11,CCC(=O)Nc1cccc(Oc2nc(Nc3ccc(N4CCN(C)CC4)cc3OC)ncc2Cl)c1,-5.58
12,C=C(c1ccccc1OCc1cccc(Cl)c1)n1ccnc1,2.27
13,CN1C2CCC1CC(OC(c1ccccc1)c1ccc(Cl)cc1)C2 (stereo not shown),98.3
14,CN1[C@@H]2CC[C@H]1C[C@@H](OC(=O)N1Cc3ccccc3NC1=O)C2,-1.56
15,CCCCCCCC(=O)N[C@H](CN1CCCC1)[C@H](O)c1ccc2c(c1)OCCO2,51.9
16,CCN(CC)CCOC(=O)C(c1ccccc1)C1CCCCC1 (stereo not shown),52
17,CC1(C)S[C@@H]2[C@H](NC(=O)C(C(=O)[O-])c3ccsc3)C(=O)N2[C@H]1C(=O)[O-] (stereo partly shown),-2.7
18,Cc1cc(-c2cc(O)ccc2Cl)cc2nnc(Nc3ccc(OCCN4CCCC4)cc3)nc12,-2.38
19,O=C([O-])C(=O)[O-].[NH-][C@@H]1CCCC[C@H]1[NH-].[Pt+4],22.9
20,NC[C@H]1O[C@H](O[C@H]2[C@H](O[C@@H]3O[C@H](CO)[C@@H](O)[C@H]3O)[C@@H](O)[C@H](N)C[C@@H]2N)[C@H](N)[C@@H](O)[C@@H]1O,-1.8
21,Cn1ncc(Cl)c1-c1cc(C(=O)N[C@H](CN)Cc2cccc(F)c2)sc1Cl,69.5
22,Cc1cc(Nc2ccc(NC(=O)c3ccc(Nc4ccnc5ccccc45)cc3)cc2)nc(N)n1,13.5
23,COCCOc1ccc2c(c1)ncn2-c1ccc2cccc(N3CCC(N)CC3)c2n1,62.5

row,SMILES,result_ITMP [%]
1,CC1(C)S[C@@H]2[C@H](NC(=O)C(C(=O)[O-])c3ccccc3)C(=O)N2[C@H]1C(=O)[O-] (stereo partly shown),-1.48
2,COc1ccc(NC(=O)c2ccc(-c3ccc(-c4noc(C)n4)cc3C)cc2)cc1N1CCN(C)CC1,142
3,CNC(=O)c1ccccc1Nc1cc(Nc2ccc(N3CCOCC3)cc2OC)ncc1C(F)(F)F,10.6
4,CC(C)N1CCN(c2ccc(C(=O)c3c(-c4ccc(O)cc4)sc4cc(O)ccc34)cc2)CC1,-7.16
5,NC1C[C@H]1c1ccccc1 (stereo partly shown),-1.26
6,COc1cc2ncnc(Nc3ccc(F)c(Cl)c3)c2cc1OCCCN1CCOCC1,-1.05
7,CCN(CCO)CCCOc1ccc2c(Nc3cc(CC(=O)Nc4cccc(F)c4)n[nH]3)ncnc2c1,-2.36
8,CN(C)CC/C=C1\c2ccccc2CSc2ccccc21,43.7
9,O=C(O)c1cc(Oc2ccc([N+](=O)[O-])cc2)cc(Oc2ccc([N+](=O)[O-])cc2)c1,-1.17
10,CN1CCC(OC(c2ccccc2)c2ccccc2)CC1,26.1
11,CN(C)CC[C@@H](c1ccc(Cl)cc1)c1ccccn1 [R4A_0004036_001 / SPE_K39462424],22.6
12,CN(C)CC(O)Cn1c2ccc(Br)cc2c2cc(Br)ccc21 (stereo not shown),28.6
13,CCOc1cc2ncc(C#N)c(Nc3ccc(OCc4cccc(F)c4)c(Cl)c3)c2cc1NC(=O)/C=C/CN(C)C,-0.47
14,OC[C@H]1O[C@@H](O[C@@H]2[C@H](O)[C@@H](O)[C@H](O[C@H]3[C@H](O)[C@@H](O)C(O)O[C@@H]3CO)O[C@@H]2CO)[C@H](O)[C@@H](O)[C@H]1O (stereo partly shown),3.95
15,CN1CCCC(CN2c3ccccc3Sc3ccccc32)C1 (stereo not shown),42.2
16,O=C(c1ccc(F)c(F)c1Nc1ccc(I)cc1F)N1CC(O)([C@@H]2CCCCN2)C1,78.8
17,CC1(C)[C@@H]2CC[C@@]1(C)C(=O)C2 [R4A_0000828_001 / SPE_K15714472],-1
18,CC(C)(N)c1cc(C(=O)N[C@@H]2CCc3ccc(OC4=C5CCC(=O)N=C5NC=C4)cc3C2)cc(C(F)(F)F)c1,28.9
19,O=C(NCCCN1CCCCCC1)C(c1ccccc1)C1CCCCC1 (stereo not shown),36.5
20,CC[C@H]1[C@@H](O)[C@@H]2[C@H](CC[C@]3(C)[C@@H]([C@H](C)CCOS(=O)(=O)[O-])CC[C@@H]23)[C@@]2(C)CC[C@@H](O)C[C@@H]12,-1.93
21,Nc1ccc(C(=O)[O-])c(O)c1,-0.28
22,N=C(N)SCc1ccc(B(O)O)cc1,-0.1
23,CCC(=O)O[C@H]1CCC2C3CCC4=CC(=O)CC[C@]4(C)C3CC[C@@]21C (stereo partly shown),5.62
